Experimental data: ChEMBL document CHEMBL3988442, “University of Dundee, Small-Polar-MMV Screening Library” (2021)
For part of these data: Potency and affinity values are given separately.

Experiments:
Parameters in all cases: scale not given: direction of the effect not stated beside the values
[1] = target: Protein translocase subunit SecA (Escherichia coli (strain K12)) (UniProt P10408); assay: Assay to Identify E. coli SecA ATPase Inhibitors; type: functional; settings: 30 µM
[2] = target: T1, Ubiquitin-activating enzyme e1, putative (Leishmania donovani (strain BPK282A1)) (UniProt E9BSI1); assay: Leishmania donovani Ubiquitin Activating Enzyme (LdE1); type: functional; settings: 30 µM
T1 sequence (whole entry): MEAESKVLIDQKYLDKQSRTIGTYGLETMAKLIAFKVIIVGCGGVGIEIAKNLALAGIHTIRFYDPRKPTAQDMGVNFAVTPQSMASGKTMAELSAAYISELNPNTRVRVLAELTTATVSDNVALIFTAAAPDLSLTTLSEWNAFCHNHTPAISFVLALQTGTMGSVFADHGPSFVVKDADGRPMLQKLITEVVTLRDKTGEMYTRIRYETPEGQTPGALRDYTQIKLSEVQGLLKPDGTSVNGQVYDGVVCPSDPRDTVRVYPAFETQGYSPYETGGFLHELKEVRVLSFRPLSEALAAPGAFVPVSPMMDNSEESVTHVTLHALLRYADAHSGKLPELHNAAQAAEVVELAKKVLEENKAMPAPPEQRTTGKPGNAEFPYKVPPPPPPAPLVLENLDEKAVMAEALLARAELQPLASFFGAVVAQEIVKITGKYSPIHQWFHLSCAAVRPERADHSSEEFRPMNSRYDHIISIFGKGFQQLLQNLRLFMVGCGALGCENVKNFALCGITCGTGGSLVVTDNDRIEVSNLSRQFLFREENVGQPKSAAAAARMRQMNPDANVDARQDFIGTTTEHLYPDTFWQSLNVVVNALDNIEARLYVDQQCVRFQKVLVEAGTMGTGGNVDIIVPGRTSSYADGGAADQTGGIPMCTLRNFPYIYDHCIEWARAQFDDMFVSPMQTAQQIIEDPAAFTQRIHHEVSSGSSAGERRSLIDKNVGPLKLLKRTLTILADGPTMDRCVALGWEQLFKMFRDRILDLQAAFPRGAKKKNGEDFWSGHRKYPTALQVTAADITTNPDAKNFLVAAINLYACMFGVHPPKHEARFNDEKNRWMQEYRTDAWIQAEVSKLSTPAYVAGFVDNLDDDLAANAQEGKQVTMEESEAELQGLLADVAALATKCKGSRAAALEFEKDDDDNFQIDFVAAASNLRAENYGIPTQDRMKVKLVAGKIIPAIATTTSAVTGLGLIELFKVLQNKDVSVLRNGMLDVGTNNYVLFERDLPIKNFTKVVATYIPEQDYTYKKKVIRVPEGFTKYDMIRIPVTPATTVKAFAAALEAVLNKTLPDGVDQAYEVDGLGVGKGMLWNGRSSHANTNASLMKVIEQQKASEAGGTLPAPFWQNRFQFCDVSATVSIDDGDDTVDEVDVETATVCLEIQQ

[3] = target: Sialic acid-binding Ig-like lectin 9 (Homo sapiens) (UniProt Q9Y336); assay: Hs-Siglec9 ALPHAscreen SOP 20170721; settings: 10 µM
Trypanosoma cruzi = assay: Trypanosoma cruzi phosphomannomutase and mannose-1-phosphate guanylyltransferase assay; type: functional; settings: 10 µM
[4] = target: T2, Arginase-2, mitochondrial (Homo sapiens) (UniProt P78540); assay: in vitro enzyme assay to detect the production of urea directly proportional to the activity of Arginase II; type: functional; settings: 33.3 µM; also: in the data most compounds retested in dose-response had high values
T2 sequence (whole entry): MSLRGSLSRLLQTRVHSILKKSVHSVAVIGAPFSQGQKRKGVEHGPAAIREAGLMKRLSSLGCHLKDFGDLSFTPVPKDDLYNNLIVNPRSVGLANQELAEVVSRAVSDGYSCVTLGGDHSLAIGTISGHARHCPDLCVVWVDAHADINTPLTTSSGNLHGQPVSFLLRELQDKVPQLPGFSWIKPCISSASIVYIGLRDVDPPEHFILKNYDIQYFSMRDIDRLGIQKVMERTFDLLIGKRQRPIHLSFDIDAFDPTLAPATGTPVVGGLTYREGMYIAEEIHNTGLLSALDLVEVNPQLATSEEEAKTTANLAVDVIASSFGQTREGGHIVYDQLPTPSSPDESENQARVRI

[5] = target: T3, Proteasome subunit beta (Trypanosoma cruzi) (UniProt O96673); assay: Trypanosoma cruzi proteasome chymotrypsin-like activity (TcProtChymo) assay.; also: in the data most compounds retested in dose-response had high values; type: functional; settings: 9.37 µM
T3 sequence (whole entry): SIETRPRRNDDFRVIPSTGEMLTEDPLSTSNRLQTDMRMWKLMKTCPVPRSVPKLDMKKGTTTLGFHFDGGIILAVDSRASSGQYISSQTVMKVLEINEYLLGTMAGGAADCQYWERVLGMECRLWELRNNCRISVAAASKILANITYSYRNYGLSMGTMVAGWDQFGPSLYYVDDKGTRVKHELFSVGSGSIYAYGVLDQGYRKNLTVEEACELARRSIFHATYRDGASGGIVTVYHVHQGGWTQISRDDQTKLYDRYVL

Homo sapiens = organism: Homo sapiens; assay: To identify inhibition of the IFN signalling (Jak-Stat) pathway via expression of an eGFP reporter gene under the control of an IFN-stimulated response element (ISRE) containing MxA promoter.; type: functional; settings: 30 µM
[6] = target: T4, Tyrosyl-tRNA synthetase, putative (Trypanosoma cruzi (strain CL Brener)) (UniProt Q4DSP6); assay: Trypanosoma cruzi tyrosyl tRNA synthetase (TcYRS) _High Tyrosine SOP; type: functional; settings: 30 µM; also: in the data most compounds retested in dose-response had high values
T4 sequence (whole entry): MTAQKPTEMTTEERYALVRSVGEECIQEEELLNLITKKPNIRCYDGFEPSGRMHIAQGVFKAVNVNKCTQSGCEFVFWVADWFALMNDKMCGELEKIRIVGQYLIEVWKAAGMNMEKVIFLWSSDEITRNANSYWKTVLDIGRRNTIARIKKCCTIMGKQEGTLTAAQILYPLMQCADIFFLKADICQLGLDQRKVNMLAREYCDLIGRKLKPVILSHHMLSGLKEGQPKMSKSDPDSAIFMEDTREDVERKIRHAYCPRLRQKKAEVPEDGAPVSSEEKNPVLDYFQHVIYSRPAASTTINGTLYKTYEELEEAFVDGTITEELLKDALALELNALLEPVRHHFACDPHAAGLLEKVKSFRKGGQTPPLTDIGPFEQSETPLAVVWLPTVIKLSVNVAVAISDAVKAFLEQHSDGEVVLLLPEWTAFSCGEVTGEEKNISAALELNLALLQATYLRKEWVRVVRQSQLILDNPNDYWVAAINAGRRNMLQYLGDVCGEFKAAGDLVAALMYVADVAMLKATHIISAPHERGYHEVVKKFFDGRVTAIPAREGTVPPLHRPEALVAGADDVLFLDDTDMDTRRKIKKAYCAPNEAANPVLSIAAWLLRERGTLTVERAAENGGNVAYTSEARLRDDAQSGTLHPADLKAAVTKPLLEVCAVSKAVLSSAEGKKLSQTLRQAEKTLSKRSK

[7] = target: T4, Tyrosyl-tRNA synthetase, putative (Trypanosoma cruzi (strain CL Brener)); assay: Trypanosoma cruzi tyrosyl tRNA synthetase (TcYRS) SOP; type: functional; settings: 30 µM
[8] = target: Chromo domain-containing protein 1 (Saccharomyces cerevisiae (strain ATCC 204508 / S288c) (Baker's yeast)) (UniProt P32657); assay: ScCHD-1 Enzyme Inhibition Assay; type: functional; settings: 30 µM; also: in the data most compounds retested in dose-response had high values
Chain of Chromo domain-containing protein 1 (Saccharomyces cerevisiae (strain ATCC 204508 / S288c) (Baker's yeast)) (P32657 whole entry, the tested form may be a part): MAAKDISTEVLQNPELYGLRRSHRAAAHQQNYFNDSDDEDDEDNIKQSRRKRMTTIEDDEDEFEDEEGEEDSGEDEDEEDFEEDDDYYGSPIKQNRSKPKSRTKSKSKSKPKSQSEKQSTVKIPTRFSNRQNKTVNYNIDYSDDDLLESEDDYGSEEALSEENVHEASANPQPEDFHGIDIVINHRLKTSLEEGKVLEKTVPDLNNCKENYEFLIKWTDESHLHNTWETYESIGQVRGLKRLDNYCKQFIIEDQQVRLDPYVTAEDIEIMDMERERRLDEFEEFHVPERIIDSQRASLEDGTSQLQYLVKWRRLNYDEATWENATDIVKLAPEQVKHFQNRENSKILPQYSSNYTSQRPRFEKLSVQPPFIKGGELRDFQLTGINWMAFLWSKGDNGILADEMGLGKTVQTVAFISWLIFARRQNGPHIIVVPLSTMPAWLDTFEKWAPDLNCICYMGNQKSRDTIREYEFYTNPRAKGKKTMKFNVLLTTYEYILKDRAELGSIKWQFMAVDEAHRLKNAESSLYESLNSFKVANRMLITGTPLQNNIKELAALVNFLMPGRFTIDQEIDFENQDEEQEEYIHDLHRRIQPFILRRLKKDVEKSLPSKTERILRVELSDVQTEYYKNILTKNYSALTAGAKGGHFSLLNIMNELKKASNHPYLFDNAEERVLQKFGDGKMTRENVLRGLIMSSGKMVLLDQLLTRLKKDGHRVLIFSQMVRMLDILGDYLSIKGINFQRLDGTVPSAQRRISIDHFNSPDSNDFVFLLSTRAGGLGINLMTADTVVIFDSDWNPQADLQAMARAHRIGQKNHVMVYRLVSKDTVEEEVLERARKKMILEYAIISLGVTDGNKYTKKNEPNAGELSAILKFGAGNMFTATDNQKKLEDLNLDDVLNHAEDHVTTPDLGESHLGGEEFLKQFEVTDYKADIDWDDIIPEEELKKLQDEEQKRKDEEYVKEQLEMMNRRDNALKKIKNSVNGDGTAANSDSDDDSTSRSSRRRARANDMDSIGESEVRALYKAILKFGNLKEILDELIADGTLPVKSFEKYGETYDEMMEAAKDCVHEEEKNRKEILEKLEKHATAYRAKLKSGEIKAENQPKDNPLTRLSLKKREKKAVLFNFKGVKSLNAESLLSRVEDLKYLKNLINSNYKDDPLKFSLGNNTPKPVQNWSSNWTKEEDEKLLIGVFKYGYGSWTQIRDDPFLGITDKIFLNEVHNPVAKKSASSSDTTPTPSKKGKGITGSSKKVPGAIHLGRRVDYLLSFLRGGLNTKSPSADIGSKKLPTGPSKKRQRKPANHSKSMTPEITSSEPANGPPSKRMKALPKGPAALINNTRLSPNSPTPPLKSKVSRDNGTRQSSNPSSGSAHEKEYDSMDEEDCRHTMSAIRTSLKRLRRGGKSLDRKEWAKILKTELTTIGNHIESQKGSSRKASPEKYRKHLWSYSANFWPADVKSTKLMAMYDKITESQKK

Chain of Protein translocase subunit SecA (Escherichia coli (strain K12)) (P10408 whole entry): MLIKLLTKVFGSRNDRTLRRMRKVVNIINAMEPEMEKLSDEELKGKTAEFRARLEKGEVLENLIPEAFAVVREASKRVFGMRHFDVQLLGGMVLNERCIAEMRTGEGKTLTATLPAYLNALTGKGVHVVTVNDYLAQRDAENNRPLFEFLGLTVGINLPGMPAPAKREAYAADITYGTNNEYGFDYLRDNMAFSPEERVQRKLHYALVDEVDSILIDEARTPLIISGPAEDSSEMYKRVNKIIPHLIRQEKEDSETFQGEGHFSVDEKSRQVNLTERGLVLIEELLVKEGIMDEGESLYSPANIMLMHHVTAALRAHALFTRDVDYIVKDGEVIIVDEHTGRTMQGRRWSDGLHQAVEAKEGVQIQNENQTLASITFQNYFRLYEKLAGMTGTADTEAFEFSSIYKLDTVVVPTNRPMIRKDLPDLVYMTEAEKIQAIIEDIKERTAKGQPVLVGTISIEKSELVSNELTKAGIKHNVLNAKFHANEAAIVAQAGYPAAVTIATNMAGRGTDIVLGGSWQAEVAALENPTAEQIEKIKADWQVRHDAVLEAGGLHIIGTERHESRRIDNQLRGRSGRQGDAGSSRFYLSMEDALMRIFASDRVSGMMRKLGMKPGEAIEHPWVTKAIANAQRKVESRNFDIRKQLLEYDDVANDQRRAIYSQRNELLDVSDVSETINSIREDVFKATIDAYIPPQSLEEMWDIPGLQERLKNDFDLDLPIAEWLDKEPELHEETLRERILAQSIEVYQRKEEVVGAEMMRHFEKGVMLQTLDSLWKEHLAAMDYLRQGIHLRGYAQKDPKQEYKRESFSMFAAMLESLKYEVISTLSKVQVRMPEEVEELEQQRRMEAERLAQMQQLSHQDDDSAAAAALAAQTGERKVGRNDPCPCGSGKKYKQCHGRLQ
Chain of Sialic acid-binding Ig-like lectin 9 (Homo sapiens) (Q9Y336 whole entry): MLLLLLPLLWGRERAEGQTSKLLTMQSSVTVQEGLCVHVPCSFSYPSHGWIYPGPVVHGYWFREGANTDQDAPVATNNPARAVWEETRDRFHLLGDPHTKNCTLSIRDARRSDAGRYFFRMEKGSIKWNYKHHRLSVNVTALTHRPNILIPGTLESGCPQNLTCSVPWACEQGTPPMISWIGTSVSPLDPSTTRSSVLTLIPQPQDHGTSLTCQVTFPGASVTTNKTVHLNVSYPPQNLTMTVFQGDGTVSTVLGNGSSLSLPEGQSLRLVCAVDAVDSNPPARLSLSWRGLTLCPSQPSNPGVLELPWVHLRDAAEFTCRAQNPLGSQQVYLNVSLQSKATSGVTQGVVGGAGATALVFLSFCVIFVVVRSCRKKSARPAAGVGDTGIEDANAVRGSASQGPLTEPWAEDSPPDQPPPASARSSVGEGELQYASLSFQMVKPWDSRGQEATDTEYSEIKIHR

| SMILES | Percent Effect [1] [%] | Percent Effect [2] [%] | Percent Effect [3] [%] | Percent Effect (Trypanosoma cruzi) [%] | Percent Effect [4] [%] | Percent Effect [5] [%] | Percent Effect (Homo sapiens) [%] | Percent Effect [6] [%] | Percent Effect [7] [%] | Percent Effect [8] [%] |
| --- | --- | --- | --- | --- | --- | --- | --- | --- | --- | --- |
| CS(=O)(=O)N1CCC2(CC1)CC(CC(=O)N1CCCC1)c1ccccc12 (stereo not given) | -6.42 | 6.49 | 10.4 | -2.43 | -5.67 | 2.21 | -5.9 | 1.58 | -7.69 | 2.73 |
| Cc1cc(C)n(CC2CCCCN2C(=O)c2cnn(C)c2)n1 (stereo not given) | -5.83 | 8 | 1.34 | -5.22 | -2.22 | 6.02 | 5.12 | -0.526 | 2.56 | -0.708 |
| CN(C)C[C@H]1OC[C@@H]2CCN(S(=O)(=O)c3cccs3)C[C@@H]21 | -10.2 | 1.3 | 12.5 | -2.43 | -2.43 | 2.56 | 0.627 | -0.526 | -2.56 | 19.4 |
| COc1ccccc1CC(=O)N1CC[C@@]2(CCCO2)[C@@H](OC)C1 | -3.82 | 4 | -4.43 | -3.35 | -9.29 | 6.4 | 14.4 | -1.06 | 5 | -24.2 |
| COc1cccc(C(=O)NCCCN2CCc3ccccc3C2)c1OC | -0.301 | -5.33 | 7.23 | -2.81 | 1.77 | -5.34 | 10.1 | 2.63 | 0 | -4.32 |
| O=C(Nc1nnc(C2CC2)s1)NC1CCN(Cc2ccccc2)C1 (stereo not given) | -5.17 | 12.8 | -8.9 | -2.35 | 0.82 | 4.01 | 43.6 | 0.478 | 10.8 | -0.956 |
| Cc1cccc(CN2C[C@@H]3COC[C@]3(CNC(=O)c3ccsc3)C2)n1 | -7.55 | 9.09 | -4.17 | 1.27 | -3.64 | 22.3 | -5.86 | 7.89 | 12.8 | 108 |
| Cc1ccc(CNC(=O)N2CCN(Cc3ccsc3)CC2)n1C | -3.87 | 2.67 | -1.44 | -5.42 | -5.76 | 14.5 | 15.6 | 2.63 | -17.9 | -19.4 |
| Cc1ccc(C(=O)N2CCC3(CC2)CCN(CCN(C)C)C3=O)cn1 | -3.6 | 6.49 | -4.15 | -1.31 | -0.457 | 6.44 | 11.3 | 7.73 | 7.5 | -6.63 |
| CC(C)n1[nH]c(=O)c2c1NC(=O)CC2c1ccc2ncccc2c1 (stereo not given) | -1.16 | 5.41 | 0.703 | -2.62 | -5.94 | 10.6 | 17.7 | 4.79 | 9.76 | 2.28 |
| O=C(NCCNC(=O)c1scnc1Cl)c1ccccc1 | -3.41 | 16 | 3.33 | 2.01 | -0.887 | 14.2 | 9.89 | 7.89 | 17.9 | -5 |
| CN1CCN(CC2CC2)C(=O)c2cnc(N3CCCCC3)nc21 | -6.28 | -45.3 | 3.74 | -1.41 | -3.99 | -4.83 | 19 | -2.63 | -5.13 | -2.64 |
| Cc1ccc(CN2CCCn3c(nc(Cn4cncn4)cc3=O)C2)s1 | -8.68 | 11.7 | -3.78 | 2.43 | -1.22 | 7.5 | -3.95 | 4.74 | 12.8 | -1.68 |
| Cc1ccc(OC2(C(=O)O)CCN(C(=O)c3nc(C)oc3C)CC2)cn1 | -6.7 | 0 | -0.0712 | 4.17 | 1.05 | -1.2 | -9.04 | 2.66 | 4.88 | 1.11 |
| CN(C)c1cc(C(=O)N2CCCC(n3cccn3)C2)ccn1 (stereo not given) | -2.71 | 5.13 | 3.76 | 1.97 | 3.69 | 2.47 | 18.3 | -4.31 | 18.1 | -3.29 |
| Cc1cccnc1C(=O)N1CCCC(c2[nH]ncc2S(C)(=O)=O)C1 (stereo not given) | -0.892 | 4 | 0.0565 | -4.54 | 3.1 | 0.985 | 20 | 5.29 | 7.5 | -20.1 |
| Cc1ccc(C(=O)N2CCN(CCC(C)(C)C)CC2)c(=O)[nH]1 | -4.94 | 5.13 | 4.25 | -0.845 | -0.82 | -1.79 | 12 | 3.35 | 1.21 | 1.43 |
| COC(=O)Cn1c(=O)nc2n1C(=O)N(c1ccc(Cl)cc1)C2 | -4.67 | 2.7 | 8.46 | -8.83 | -2.45 | 10.4 | -2.27 | 0.532 | 2.44 | -2.66 |
| COCC1CN(CC2CC2)Cc2nn(C)cc21 (stereo not given) | -8.74 | -1.3 | -2.43 | -6.91 | 2.02 | 10.5 | 4.75 | 1.58 | -5.13 | -3.01 |
| CCc1[nH]ncc1C(=O)N1CCCC(n2cccn2)C1 (stereo not given) | -3.15 | 13.3 | 7.05 | -2.21 | 4.88 | 7.38 | -9.13 | 4.74 | 15.4 | -7.04 |
| CC1CN(CC2CCCCC2)CCN1c1ccc2nncn2n1 (stereo not given) | 3.17 | 15.4 | -7.37 | -4.6 | -0.82 | 16.1 | 58.1 | 5.26 | 8.43 | 95.7 |
